Compounds without any hit were thinned out: in the full panel of roughly 83,000, 20% have a hit.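 Testing used 96-well plates and a 48-hour single-concentration exposure. Example: -40 means 40% of the starting cells died.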 A number with no mark means an inactive call. The source made the active and inactive calls. The calls were made as follows: active = growth percent below 10; inactive = the rest.
Experiments:
Test in all cases: NCI-60 one-dose screen, 48 h (100 = growth as untreated, 0 = no growth, -100 = all killed)
[1] = tested on: NCI-H460 lung; conditions: 10 µM unless noted
[2] = tested on: 786-0 renal; conditions: 10 µM unless noted
[3] = tested on: MALME-3M melanoma; conditions: 10 µM unless noted
[4] = tested on: RXF 393 renal; conditions: 10 µM unless noted
[5] = tested on: SF-295 CNS; conditions: 10 µM unless noted
[6] = tested on: SF-539 CNS; conditions: 10 µM unless noted
[7] = tested on: UACC-257 melanoma; conditions: 10 µM unless noted
[8] = tested on: HT29 colon; conditions: 10 µM unless noted
[9] = tested on: SK-MEL-5 melanoma; conditions: 10 µM unless noted
[10] = tested on: SK-MEL-2 melanoma; conditions: 10 µM unless noted
[11] = tested on: UO-31 renal; conditions: 10 µM unless noted
[12] = tested on: TK-10 renal; conditions: 10 µM unless noted
[13] = tested on: ACHN renal; conditions: 10 µM unless noted
[14] = tested on: A498 renal; conditions: 10 µM unless noted
[15] = tested on: HL-60(TB) leukemia; conditions: 10 µM unless noted
[16] = tested on: MOLT-4 leukemia; conditions: 10 µM
[17] = tested on: T-47D breast; conditions: 10 µM unless noted
[18] = tested on: SW-620 colon; conditions: 10 µM unless noted
[19] = tested on: HCC-2998 colon; conditions: 10 µM unless noted
[20] = tested on: COLO 205 colon; conditions: 10 µM

| Compound | growth [1] | growth [2] | growth [3] | growth [4] | growth [5] | growth [6] | growth [7] | growth [8] | growth [9] | growth [10] | growth [11] | growth [12] | growth [13] | growth [14] | growth [15] | growth [16] | growth [17] | growth [18] | growth [19] | growth [20] |
| --- | --- | --- | --- | --- | --- | --- | --- | --- | --- | --- | --- | --- | --- | --- | --- | --- | --- | --- | --- | --- |
| O=[N+]([O-])c1ccc(/C=C/C=C/c2ccc(S(=O)(=O)F)cc2)c(Cl)c1 | 107% | 97.5% | 102% | 92.2% | 93.1% | 104% | 96.5% | 96% | 97.9% | 84% | 79.2% | 108% | 102% | 100% | 91.9% | 84.1% | 86.2% | 104% | 106% |  |
| c1ccc([As]=[As]c2ccccc2)cc1 (stereo unspecified) | -45.2% (active) | -90.4% (active) | -84.5% (active) | -80.3% (active) | 43.8% | -66.8% (active) | -71.4% (active) | -82.8% (active) | -70.5% (active) |  | -96% (active) | -86% (active) | -99.1% (active) | -48.5% (active) | -50.4% (active) | -49.1% (active) | -73.1% (active) | -68.1% (active) | 0.927% (active) | -89.6% (active) |
| CCCCCCCC(=O)OCC/C=C/C1OC1C1OC(=O)/C=C\C=C\c2nc(oc2C)/C=C(/C)CCC2OC2C1OC(=O)NC(C)=O (stereo unspecified) | -51.5% (active) | -53.8% (active) | -12.4% (active) | -58.3% (active) | -37.6% (active) | -34.1% (active) | 5.16% (active) | 4.62% (active) | -93.8% (active) | -44.5% (active) | 2.49% (active) | 1.86% (active) | -16.8% (active) | -82.5% (active) |  |  | -42.6% (active) | -65.4% (active) | -92.8% (active) | -90.3% (active) |
| CC1(C)CC(=O)CC(C)(C)N1N=O | 114% | 109% | 130% | 136% | 111% | 94.3% | 104% | 99.4% | 111% |  | 91.5% | 91.8% | 103% | 106% | 77.4% | 101% | 97.3% |  | 97.9% | 96.2% |
| O=C1NC(=O)C(=Cc2cn(Cc3ccccc3)c3ccccc23)C(=O)N1 | 29.9% | 104% | 109% | 86.9% | 37.2% | 89.1% | 34.2% | 105% | 101% | 105% | 71.7% | 28.8% | 92.7% | -72.6% (active) | 96.3% | 132% | 55.9% | 83.6% | 70.2% | 18.3% |
| C[C@@H]1O[C@@H](O[C@H]2CC[C@@]3(C)[C@H](CCC4[C@@H]3C(O)C[C@]3(C)[C@@H](c5ccc(=O)oc5)CC[C@]43O)C2)[C@H](O)[C@H](O)[C@H]1O (stereo partly specified) | -80.7% (active) | -94.1% (active) | -45.9% (active) | -52.3% (active) | -71.5% (active) |  | -99.7% (active) | -90.4% (active) | -99.6% (active) | -81% (active) | -97.3% (active) | -97% (active) | -81.7% (active) | -27.9% (active) |  |  | -55.6% (active) | -79% (active) | -73.6% (active) |  |
| COC(=O)C1CC2c3ccccc3C1c1ccccc12 (stereo unspecified) | 104% | 104% | 90.6% | 94.6% | 87.3% | 101% | 97.8% | 106% | 94% | 103% | 83.6% | 107% | 97.9% | 98.4% | 108% | 97.3% | 102% | 106% | 107% | 99.8% |
| C=C=[CH][Sn]([c]1ccccc1)([c]1ccccc1)[c]1ccccc1 | -78.8% (active) | -81.2% (active) | -36.6% (active) | -83.5% (active) | -42.7% (active) | -29.9% (active) | -37.2% (active) | -72.1% (active) | -81.5% (active) | -30.6% (active) | -84.3% (active) | -74.7% (active) | -49.4% (active) |  |  |  | -36.7% (active) | -74.8% (active) | -67.2% (active) | -84.2% (active) |
| CC(=O)O[C@H]1CC[C@H]2[C@@H]3CC[C@H]4CC=C(C)C[C@]4(C)[C@H]3CC[C@]12C | 113% | 100% | 106% | 111% | 103% | 96.2% | 111% | 98.4% |  | 110% | 92.3% | 108% | 96.5% | 104% | 89.9% | 94% | 92.1% | 109% | 111% | 110% |
| CCOc1cc(/C=N\Nc2nnc(C)n2N)c(C)cc1N(CCCl)CCCl | 4.94% (active) | 13.1% |  | 29.7% | -26.6% (active) | 34.5% | -5.96% (active) | 23.9% | -47.3% (active) | 17.2% | -42.2% (active) | 31% | 21.6% | -26% (active) | -48.9% (active) | -9.42% (active) | 12.6% | 10.4% | 3.97% (active) |  |
| OC1(c2ccccc2F)c2ccccc2C2=NCCN21 (stereo unspecified) | 118% | 96.6% | 97.2% | -10.4% (active) | 91.8% | 100% | 111% | 105% | 94.6% | 94.6% | 84.2% | 90.4% | 114% | 105% | 83.8% | 97.7% | 104% | 96.8% | 100% | 101% |
| C/C(=C\C(=O)O[C@H]1[C@@H]2[C@H](C)CC[C@H]2[C@]2(C)O[C@@]1(C1CCCCC1)C[C@H]2OC(=O)CO)c1ccccc1 | 13.7% | -16% (active) | 64.4% | -10.1% (active) | 50.5% | 77.2% | 44.2% | 9.35% (active) | 71.7% | 55.8% | -47.2% (active) | 70.5% | -16.5% (active) | -83% (active) | -27.8% (active) |  |  | 43.1% | 25.9% |  |
| O=C(Nc1ccc(S(=O)(=O)F)cc1)Oc1ccccc1 | 102% | 102% | 101% | 95.3% | 96.8% | 104% | 111% | 102% | 96.3% | 107% | 87% | 96.5% | 106% | 97.6% | 105% | 109% | 95.9% | 97% | 110% | 110% |
| COP(=S)(OC)Oc1ccc(SC)c(C)c1 | 110% | 104% | 105% | 107% | 91.5% | 94.4% |  | 103% | 98.9% | 103% | 80.2% | 124% | 101% | 94.3% |  |  | 96.6% | 106% | 104% | 101% |
| O=C(O)C1[O][Sb][O]C1C(=O)O (stereo unspecified) | 108% | 102% | 86.8% | 116% | 123% | 98.2% | 98.2% | 104% | 86.9% | 96.5% | 90.7% | 101% | 106% | 116% | 91.1% | 94.6% | 89.3% | 117% | 106% | 109% |
| CCOc1cc(C=C(C#N)C#N)cc(Br)c1O | 102% |  | 106% | 121% | 110% | 99.5% | 107% | 92.5% | 105% | 102% | 88.9% | 102% | 106% | 96.4% |  | 85.5% | 98.5% | 106% | 99.4% | 103% |
| OC1(c2ccc(Cl)cc2Cl)c2ccccc2C2=NCCN21 (stereo unspecified) | 105% | 87.9% | 100% | -13% (active) | 95.3% | 102% | 86.2% | 92.2% | 83% | 98.2% | 82.1% | 76.6% | 103% | 94.4% | 63.3% | 78.9% | 93.3% | 92.7% | 75.3% | 90.6% |

— PubChem BioAssay (NCI)
